# Source: PubChem
# Most compounds without a hit are left out; they make up all but 3.2% or so of the library.
# MT1-MMP txn act: MT1-MMP promoter transcription activation | HT1080 MT1-MMP promoter luciferase reporter, luminescence, overnight; hits give high values | activation factor at 10 µM | actives 0.16% (n = 86,000);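 active = activation factor of at least 2 for MT1-MMP transcription at 10 µM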
# ERa SRC1 pot: ER-alpha (human) coactivator binding potentiation; P03372; TR-FRET ERalpha-LBD/SRC-Cy5 coactivator binding, 2 h; 100 = basal binding, no effect; coactivator binding (% of control), % at 25.6 µM; actives 1.3% (n = 86,000); AID 639; in the data active = activity above about 200%;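 note: binding measured in presence of low estradiol as agonist stimulus; 0% = peptide alone without receptor and 100% = receptor with peptide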
# Calb biofilm kill: kills Candida albicans biofilms; C. albicans biofilm + clotrimazole, Alamar Blue; inhibition, % at 6 µM; actives 0.14% (n = 85,000); AID 834;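 active = inhibition above 20%; inactive = inhibition below 20%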;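 note: preformed 24 hr biofilms exposed to compound for 48 hr; 0% = biofilm without compound and 100% = blank killed by clotrimazole plus chlorhexidine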
# ERa SRC1 inh: blocks coactivator binding to human estrogen receptor alpha. P03372. TR-FRET ER-alpha LBD / SRC-1 peptide, estradiol-bound. inhibition, % at 25.6 µM. actives 1.7% (n = 86,000). AID 629; in the data active = inhibition above about 50%;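 note: 0% = receptor plus peptide control and 100% = peptide only without receptor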
# EphB4 ephrin blk: blocks human EphB4 binding to ephrin-B2; inhibition, % at 7 µM; actives 0.15% (n = 97,000); EphB4 LBD / TNYL-RAW-Alexa532 peptide, fluorescence polarization;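 active = inhibition above the screen-wide mean inhibition plus 3 SD, cut at about 15% in these data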;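 note: 0% = DMSO wells and 100% = excess unlabeled TNYL-RAW peptide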
# Target sequence (P54760 whole entry, looked up, the tested form may be a part): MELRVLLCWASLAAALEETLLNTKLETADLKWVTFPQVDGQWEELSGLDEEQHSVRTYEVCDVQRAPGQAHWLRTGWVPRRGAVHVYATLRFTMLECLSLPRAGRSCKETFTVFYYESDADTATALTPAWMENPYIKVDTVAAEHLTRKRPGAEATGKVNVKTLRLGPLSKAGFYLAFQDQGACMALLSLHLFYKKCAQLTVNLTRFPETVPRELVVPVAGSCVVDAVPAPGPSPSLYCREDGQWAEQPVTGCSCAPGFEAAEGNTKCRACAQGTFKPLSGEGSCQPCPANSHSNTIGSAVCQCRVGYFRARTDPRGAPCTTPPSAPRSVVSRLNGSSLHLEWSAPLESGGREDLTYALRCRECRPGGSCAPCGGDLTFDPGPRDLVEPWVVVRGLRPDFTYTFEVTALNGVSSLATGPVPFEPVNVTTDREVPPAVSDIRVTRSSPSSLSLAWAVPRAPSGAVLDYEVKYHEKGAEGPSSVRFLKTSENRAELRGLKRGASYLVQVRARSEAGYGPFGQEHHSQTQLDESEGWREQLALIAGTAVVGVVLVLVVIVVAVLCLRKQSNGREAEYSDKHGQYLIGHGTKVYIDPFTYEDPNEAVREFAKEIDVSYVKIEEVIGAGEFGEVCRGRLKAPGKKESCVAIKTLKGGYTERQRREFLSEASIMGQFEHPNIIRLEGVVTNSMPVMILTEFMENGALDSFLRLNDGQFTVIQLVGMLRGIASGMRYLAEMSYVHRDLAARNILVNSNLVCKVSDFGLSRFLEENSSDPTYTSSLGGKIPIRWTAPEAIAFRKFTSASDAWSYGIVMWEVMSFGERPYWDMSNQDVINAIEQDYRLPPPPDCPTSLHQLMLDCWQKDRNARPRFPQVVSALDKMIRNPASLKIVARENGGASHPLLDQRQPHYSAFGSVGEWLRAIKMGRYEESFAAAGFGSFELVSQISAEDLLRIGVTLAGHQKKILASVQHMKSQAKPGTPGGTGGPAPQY
# ERb SRC1 inh: ER-beta (human) coactivator binding inhibition; Q92731; TR-FRET ER-beta LBD / SRC1-Cy5 peptide binding; receptor agonist-loaded with 1 µM estradiol; inhibition, % at 25.6 µM; actives 1.3% (n = 86,000);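 active = compounds whose percent inhibition of the receptor-coactivator binding signal exceeds about 50% in the single-dose screen, limit read from the data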;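 note: 0% = receptor plus peptide wells without compound and 100% = peptide-only wells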
# * = called active by the depositor; nt = not tested or not shown; [ ] = another dose, or the depositor's remark.
SMILES,MT1-MMP txn act,ERa SRC1 pot,Calb biofilm kill,ERa SRC1 inh,EphB4 ephrin blk,ERb SRC1 inh
CCOc1ccc(N(Cc2cc3ccc(C)cc3[nH]c2=O)S(C)(=O)=O)cc1,1,127,-2,0,-3,-42
CCOC(=O)c1sc(NC(=O)c2ccc3ncsc3c2)nc1C,0.8,473*,5,23,nt,29
CCOc1ccccc1-n1nnnc1SCC(=O)NC(=O)NCc1ccco1,1.1,49,-4,77*[fluorescence artefact?],nt,62*
COc1ccc(-n2c(Cc3cccn3C)nnc2SCC(=O)Nc2cccc(NC(C)=O)c2)cc1,1.1,93,1,-5,6,-5
O=C(Nc1nc(-c2cc3ccccc3oc2=O)cs1)c1ccc(Br)o1,1.3,224*[fluorescence artefact?],-1,38,10,27
COCCN(CCOC)C(=O)c1c[nH]c2ccc(S(=O)(=O)N(C)c3ccc(F)cc3)cc2c1=O,1.2,52,2,53*[fluorescence artefact?],4,17
Cn1c(=O)cc(OCCCC(=O)NCc2ccc3c(c2)OCO3)c2ccccc21,1,108,11,-5,-9,-7
Cc1ccc(CNC(=O)CCCC(=O)O)cc1,1,100,6,2,7,2
Cc1nc(N2CCN(c3ccccc3)CC2)c2c3c(sc2n1)CCC3,1,86,2,-1,nt,-3
O=C(CCn1nnc2ccccc21)Nc1nnc(COc2ccccc2F)s1,1,100,3,32,3,-2
COc1ccccc1OC(C)C(=O)Nc1nc(-c2ccc(S(=O)(=O)N3CCOCC3)cc2)cs1 (stereo not drawn),1,263*[fluorescence artefact?],3,1,-1,8
CCSc1nnc(NC(=O)c2ccc(Br)s2)s1,1.1,396*[fluorescence artefact?],5,8,1,28
CCCc1nnc2n1N=C(c1ccc(-c3cc(Cl)ccc3Cl)o1)CS2,0.8,144,12,73*,-2,45
C=CCn1cnc2c(c1=O)c1nc3ccccc3nc1n2/N=C/c1cccc(OC)c1,1,94,-4,68*[fluorescence artefact?],nt,33
O=C(Nc1nc(=O)c2ccccc2s1)c1ccc(F)cc1,nt,188,10,49,1,52*[fluorescence artefact?]
Cc1nn(CC(=O)Nc2ccc3c(c2)oc2ccccc23)c(=O)c2ccccc12,1,106,8,81*[fluorescence artefact?],-6,51*[fluorescence artefact?]
O=c1[nH]c2ccc(Cl)cc2c(-c2ccccc2)c1N1CCOCC1,1.2,357*[fluorescence artefact?],-8,18,nt,23
CCOc1ccc(-n2cc(C(=O)Nc3ccc(Cl)cn3)c3cc(OC)c(OC)cc3c2=O)cc1,1.2,101,-1,27,3,5
Cc1ccc(-c2nn3c(C)nnc3c3ccccc23)cc1S(=O)(=O)N(C)CCO,1.1,114,6,-3,-4,-2
N#Cc1c(C(F)(F)F)cc(-c2ccc(Cl)c(Cl)c2)nc1SCCN1CCOCC1,nt,nt,nt,nt,-3,nt
Cc1cc(CCN2CCC(=O)NC2=O)ccc1OC(C)C,0.9,98,6,-6,2,5
O=C(Nc1nc(-c2nc3ccccc3s2)cs1)C1CC1,1.6,101,18,0,nt,-9
O=C(COC(=O)CCCN1C(=O)c2ccccc2C1=O)Nc1ncc(Cl)cc1Cl,0.9,48,9,69*[fluorescence artefact?],1,58*[fluorescence artefact?]
O=C(NCCc1ccccc1)c1cc2ncc(Br)cn2n1,1.4,41,5,77*[fluorescence artefact?],8,77*[fluorescence artefact?]
Cc1nnc(SCC(=O)NCc2ccco2)[nH]c1=O,1.1,84,-3,-52,4,3
SMILES,MT1-MMP txn act,ERa SRC1 pot,Calb biofilm kill,ERa SRC1 inh,EphB4 ephrin blk,ERb SRC1 inh
CCC(C)(C)n1nnnc1C(c1cc2cc(C)cc(C)c2[nH]c1=O)N1CCN(Cc2ccc3c(c2)OCO3)CC1 (stereo not drawn),1.1,227*[fluorescence artefact?],3,30,4,36
COCc1cc(=O)n2c(-c3ccc(C)cc3)n[nH]c2n1,nt,55,7,45,nt,60*
CCOc1ccc2[nH]c(=O)c(CN(Cc3ccc(F)cc3)C(=O)c3ccco3)cc2c1,1,77,2,45,1,20
CC(=O)Nc1ccc(N=Cc2nc(-c3ccc(C)cc3)oc2O)cc1,1.3,61,3,81*,-4,51*
O=C(c1cc2ccccc2oc1=O)N(Cc1ccccc1)Cc1ccc2c(c1)OCO2,2.5*,104,10,0,-1,-4
O=C(Nc1ccc2oc(-c3ccccc3F)nc2c1)c1cncc(Br)c1,1,164,8,54*,2,28
COc1ccc(-n2c(SCC(=O)NC3CCCCC3)nc3ccsc3c2=O)cc1,1.2,214*[fluorescence artefact?],4,19,0,41
Cc1oc2nc(SCCCC(=O)NCCCO)nc(N)c2c1C,1,101,4,0,nt,8
O=C(O)C1(c2cccc(Cl)c2)CCC1,1.2,110,0,-2,3,-4
CCOc1ccccc1OCC(=O)Nc1ccc(N2CCCCC2)cc1,1.3,94,3,11,-2,15
COc1ccc(OC)c(C2C3=C(CCCC3=O)Nc3nc4ccccc4n32)c1 (stereo not drawn),1.1,nt,nt,nt,nt,nt
CCCOc1ccccc1NC(=O)c1c(-c2ccccc2)noc1C,1.2,96,30*,-1,4,-3
CN(C)c1ccc(/C=c2\sc3nc(-c4ccccc4)nn3c2=O)cc1,1.1,52,5,69*[fluorescence artefact?],3,34
CCOC(=O)CNC(=O)c1cc(C)oc1C,1.1,119,-5,-6,4,4
O=C(CN1C(=O)NC(Cc2ccccc2)C1=O)Nc1ccc(F)cc1 (stereo not drawn),1.2,103,10,-1,nt,-9
COc1ccc(N2CC(C(=O)O)CC2=O)cc1 (stereo not drawn),1.1,107,2,-23,2,71*
O=c1[nH]c2ccccc2c(=O)n1Cc1ccco1,1.1,98,6,-2,-3,63*
COC(=O)c1ccc(Cn2nc(C)c(Br)c2C)cc1,1.1,102,4,-5,6,66*[fluorescence artefact?]
Cc1ccc(-n2nc(C)c3c(-c4cccs4)c(C#N)c(N)nc32)cc1,1.2,210*[fluorescence artefact?],3,10,5,19
CCc1ccc(N(C)S(=O)(=O)c2ccc3[nH]cc(C(=O)NCCN4CCOCC4)c(=O)c3c2)cc1,1.1,94,46*,2,-3,4
COC(=O)c1ccc(C(NC(=O)OCc2ccccc2)/C(F)=C/[C@@H](C)C(=O)N(C)Cc2cccnc2)cc1 (stereo partly drawn),1.1,nt,nt,nt,nt,nt
Cc1cc(C)n(CC(O)COc2ccccc2)n1 (stereo not drawn),1,101,2,53*,-2,-1
COc1cccc(C2=NC(C)(C)NC(c3ccccc3O)C2)c1 (stereo not drawn),2.1*,96,-3,-1,-10,-8
COC(=O)[C@@]1(Cc2ccccc2)[C@H]2c3cc(C(=O)N(C)C)n(Cc4ccccn4)c3C[C@H]2CN1C(=O)c1ccccc1,1.1,nt,nt,nt,nt,nt
O=C(Nc1ccc(N2CCCC2)cc1)C(Cl)c1ccccc1 (stereo not drawn),1.3,47,12,59*,-7,50*
